Laboratory results published in the supplement of paper PMC8728848.
Shown is part of a subset that was picked to be rich in the strongest signals.

Legend:
Assay in all cases: glycan array binding signal (z-score within array); higher = stronger binding
Conditions in all cases: glycan notation: IUPAC condensed, linker removed
[1] = biological target: Fuc(a1-2)Gal(b1-3)GlcNAc(b1-3)[Gal(b1-4)GlcNAc(b1-6)]Gal(b1-4)Glc
How it was run: (§1)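 The binding signal is a Z-score computed within each array and averaged over linkers. Arrays of the same protein sequence at different concentrations or buffers were also averaged together. Data originate from 3228 arrays in the Consortium for Functional Glycomics database, kept only where the protein sequence was available.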

[2] = biological target: Fuc(a1-2)Gal(b1-3)GlcNAc(b1-3)[Neu5Ac(a2-6)Gal(b1-4)GlcNAc(b1-6)]Gal(b1-4)Glc
How it was run: as §1

[3] = biological target: Fuc(a1-2)Gal(b1-4)Glc
How it was run: as §1

[4] = biological target: Fuc(a1-2)Gal(b1-4)GlcNAc6S
How it was run: as §1

[5] = biological target: Fuc(a1-2)[Gal(a1-3)]Gal(b1-4)GlcNAc(b1-3)[Fuc(a1-2)[Gal(a1-3)]Gal(b1-4)GlcNAc(b1-6)]GalNAc
How it was run: as §1

[6] = biological target: Fuc(a1-2)[Gal(a1-3)]Gal(b1-4)[Fuc(a1-3)]GlcNAc
How it was run: as §1

[7] = biological target: Fuc(a1-2)[GalNAc(a1-4)]Gal(b1-4)GlcNAc
How it was run: as §1

[8] = biological target: Fuc(a1-4)GlcNAc
How it was run: as §1

[9] = biological target: Gal(b1-3)Gal
How it was run: as §1

[10] = biological target: Gal(b1-3)GlcNAc(b1-3)Gal(b1-4)GlcNAc(b1-2)Man(a1-3)[Gal(b1-3)GlcNAc(b1-3)Gal(b1-4)GlcNAc(b1-2)Man(a1-6)]Man(b1-4)GlcNAc(b1-4)GlcNAc
How it was run: as §1

[11] = biological target: Gal(b1-3)GlcNAc(b1-3)Gal(b1-4)GlcNAc(b1-2)[Gal(b1-3)GlcNAc(b1-3)Gal(b1-4)GlcNAc(b1-6)]Man(a1-6)[Gal(b1-3)GlcNAc(b1-3)Gal(b1-4)GlcNAc(b1-2)Man(a1-3)]Man(b1-4)GlcNAc(b1-4)[Fuc(a1-6)]GlcNAc
How it was run: as §1

[12] = biological target: Gal(b1-3)[Fuc(a1-4)]GlcNAc
How it was run: as §1

[13] = biological target: Gal(b1-4)Glc6S
How it was run: as §1

[14] = biological target: Gal(b1-4)GlcNAc(b1-2)[Gal(b1-4)GlcNAc(b1-4)]Man(a1-3)[Gal(b1-4)GlcNAc(b1-2)Man(a1-6)]Man(b1-4)GlcNAc(b1-4)GlcNAc
How it was run: as §1

[15] = biological target: Gal(b1-4)GlcNAc(b1-2)[Gal(b1-4)GlcNAc(b1-4)]Man(a1-3)[GlcNAc(b1-4)][Gal(b1-4)GlcNAc(b1-2)[Gal(b1-4)GlcNAc(b1-6)]Man(a1-6)]Man(b1-4)GlcNAc(b1-4)GlcNAc
How it was run: as §1

[16] = biological target: Gal(b1-4)GlcNAc(b1-3)Gal(b1-4)GlcNAc(b1-3)Gal(b1-4)GlcNAc(b1-2)Man(a1-3)[Gal(b1-4)GlcNAc(b1-3)Gal(b1-4)GlcNAc(b1-3)Gal(b1-4)GlcNAc(b1-2)Man(a1-6)]Man(b1-4)GlcNAc(b1-4)[Fuc(a1-6)]GlcNAc
How it was run: as §1

[17] = biological target: Gal(b1-4)GlcNAc(b1-3)GalNAc
How it was run: as §1

[18] = biological target: Gal(b1-4)GlcNAc(b1-3)[Fuc(a1-3)GlcNAc(b1-6)]Gal(b1-4)Glc
How it was run: as §1

[19] = biological target: GlcNAc(b1-3)Gal(b1-4)GlcNAc(b1-3)[GlcNAc(b1-3)Gal(b1-4)GlcNAc(b1-3)]GalNAc
How it was run: as §1

[20] = biological target: GlcNAc(b1-3)Gal(b1-4)GlcNAc(b1-6)[Gal(b1-3)]GalNAc
How it was run: as §1

[21] = biological target: GlcNAc(b1-3)[GlcNAc(b1-4)][GlcNAc(b1-6)]GlcNAc
How it was run: as §1

[22] = biological target: GlcNAc(b1-4)[GlcNAc(b1-6)]GalNAc
How it was run: as §1

[23] = biological target: Kdn(a2-3)Gal(b1-4)[Fuc(a1-3)]GlcNAc
How it was run: as §1

[24] = biological target: Man(a1-2)Man(a1-2)Man(a1-3)Man
How it was run: as §1

[25] = biological target: Man(a1-2)Man(a1-2)Man(a1-6)[Man(a1-3)]Man
How it was run: as §1

[26] = biological target: Man(a1-2)Man(a1-3)Man
How it was run: as §1

[27] = biological target: Man(a1-2)Man(a1-3)[Man(a1-2)Man(a1-6)]Man
How it was run: as §1

[28] = biological target: Man(a1-2)Man(a1-3)[Man(a1-2)Man(a1-6)]Man(a1-6)[Man(a1-2)Man(a1-2)Man(a1-3)]Man
How it was run: as §1

[29] = biological target: Man(a1-2)Man(a1-6)[Man(a1-3)]Man(a1-6)[Man(a1-2)Man(a1-2)Man(a1-3)]Man
How it was run: as §1

[30] = biological target: Man(a1-2)Man(a1-6)[Man(a1-3)]Man(a1-6)[Man(a1-2)Man(a1-2)Man(a1-3)]Man(b1-4)GlcNAc(b1-4)GlcNAc
How it was run: as §1

[31] = biological target: Man(a1-3)[Man(a1-6)]Man(a1-6)[Man(a1-2)Man(a1-3)]Man(b1-4)GlcNAc(b1-4)GlcNAc
How it was run: as §1

[32] = biological target: Neu5Ac(a2-3)Gal(b1-3)GalNAc
How it was run: as §1

[33] = biological target: Neu5Ac(a2-3)Gal(b1-3)[Fuc(a1-4)]GlcNAc
How it was run: as §1

[34] = biological target: Neu5Ac(a2-3)Gal(b1-3)[GlcNAc(b1-6)]GalNAc
How it was run: as §1

[35] = biological target: Neu5Ac(a2-3)Gal(b1-3)]Neu5Ac(a2-3)Gal(b1-4)]GlcNAc
How it was run: as §1

[36] = biological target: Neu5Ac(a2-3)Gal(b1-4)GlcNAc(b1-2)Man(a1-3)[GlcNAc(b1-4)][Neu5Ac(a2-3)Gal(b1-4)GlcNAc(b1-2)Man(a1-6)]Man(b1-4)GlcNAc(b1-4)GlcNAc
How it was run: as §1

[37] = biological target: Neu5Ac(a2-3)Gal6S(b1-4)[Fuc(a1-3)]GlcNAc
How it was run: as §1

[38] = biological target: Neu5Ac(a2-6)GalNAc
How it was run: as §1

[39] = biological target: Neu5Ac(a2-6)GalNAc(b1-4)GlcNAc
How it was run: as §1

[40] = biological target: Neu5Ac(a2-8)Neu5Ac(a2-3)[GalNAc(b1-4)]Gal(b1-4)Glc
How it was run: as §1

[41] = biological target: Neu5Ac(a2-8)Neu5Gc(a2-3)Gal(b1-4)GlcNAc
How it was run: as §1

[42] = biological target: Neu5Gc(a2-8)Neu5Gc(a2-3)Gal(b1-4)GlcNAc(b1-3)Gal(b1-4)GlcNAc
How it was run: as §1

B1: Dectin2 (Homo sapiens), Q6EIG7 (protein)
chain: MMQEQQPQSTEKRGWLSLRLWSVAGISIALLSACFIVSCVVTYHFTYGETGKRLSELHSYHSSLTCFSEGTKVPAWGCCPASWKSFGSSCYFISSEEKVWSKSEQNCVEMGAHLVVFNTEAEQNFIVQQLNESFSYFLGLSDPQGNNNWQWIDKTPYEKNVRFWHLGEPNHSAEQCASIVFWKPTGWGWNDVICETRRNSICEMNKIYL
**Q.** B1 was tested. Which “glycan array binding signal (z-score)” value [1] did it give?
**A.** Its value is -0.199.

**Q.** And the “glycan array binding signal (z-score)” value [2]?
**A.** Its value is -0.182.

**Q.** And the “glycan array binding signal (z-score)” value [3]?
**A.** The value was -0.165.

**Q.** What about the “glycan array binding signal (z-score)” value [4] of the same binder?
**A.** Its value is 0.311.

**Q.** What about the “glycan array binding signal (z-score)” value [5] of the same binder?
**A.** Its value is -0.136.

**Q.** What about the “glycan array binding signal (z-score)” value [6] of the same binder?
**A.** Its value is -0.1.

**Q.** What about the “glycan array binding signal (z-score)” value [7] of the same binder?
**A.** The value was -0.122.

**Q.** What about the “glycan array binding signal (z-score)” value [8] of the same binder?
**A.** Its value is -0.102.

**Q.** What about the “glycan array binding signal (z-score)” value [9] of the same binder?
**A.** The value was -0.111.

**Q.** What about the “glycan array binding signal (z-score)” value [10] of the same binder?
**A.** Its value is 0.015.

**Q.** What about the “glycan array binding signal (z-score)” value [11] of the same binder?
**A.** Its value is 1.31.

**Q.** And the “glycan array binding signal (z-score)” value [12]?
**A.** Its value is -0.15.

**Q.** And the “glycan array binding signal (z-score)” value [13]?
**A.** The value was -0.188.

**Q.** What about the “glycan array binding signal (z-score)” value [14] of the same binder?
**A.** The value was 0.09.

**Q.** What about the “glycan array binding signal (z-score)” value [15] of the same binder?
**A.** Its value is -0.17.

**Q.** What about the “glycan array binding signal (z-score)” value [16] of the same binder?
**A.** Its value is -0.086.

**Q.** What about the “glycan array binding signal (z-score)” value [17] of the same binder?
**A.** Its value is -0.186.

**Q.** What about the “glycan array binding signal (z-score)” value [18] of the same binder?
**A.** Its value is -0.161.

**Q.** And the “glycan array binding signal (z-score)” value [19]?
**A.** Its value is -0.182.

**Q.** And the “glycan array binding signal (z-score)” value [20]?
**A.** The value was -0.196.

**Q.** And the “glycan array binding signal (z-score)” value [21]?
**A.** The value was 1.3.

**Q.** And the “glycan array binding signal (z-score)” value [22]?
**A.** The value was 1.29.

**Q.** What about the “glycan array binding signal (z-score)” value [23] of the same binder?
**A.** Its value is -0.14.

**Q.** And the “glycan array binding signal (z-score)” value [24]?
**A.** Its value is 10.3.

**Q.** What about the “glycan array binding signal (z-score)” value [25] of the same binder?
**A.** Its value is 13.5.

**Q.** And the “glycan array binding signal (z-score)” value [26]?
**A.** Its value is 4.35.

**Q.** What about the “glycan array binding signal (z-score)” value [27] of the same binder?
**A.** Its value is 7.43.

**Q.** And the “glycan array binding signal (z-score)” value [28]?
**A.** The value was 13.9.

**Q.** What about the “glycan array binding signal (z-score)” value [29] of the same binder?
**A.** Its value is 3.05.

**Q.** And the “glycan array binding signal (z-score)” value [30]?
**A.** The value was 1.38.

**Q.** What about the “glycan array binding signal (z-score)” value [31] of the same binder?
**A.** Its value is 1.16.

**Q.** What about the “glycan array binding signal (z-score)” value [32] of the same binder?
**A.** The value was 0.09.

**Q.** What about the “glycan array binding signal (z-score)” value [33] of the same binder?
**A.** The value was -0.165.

**Q.** And the “glycan array binding signal (z-score)” value [34]?
**A.** Its value is -0.193.

**Q.** And the “glycan array binding signal (z-score)” value [35]?
**A.** Its value is -0.206.

**Q.** What about the “glycan array binding signal (z-score)” value [36] of the same binder?
**A.** The value was -0.193.

**Q.** And the “glycan array binding signal (z-score)” value [37]?
**A.** Its value is -0.193.

**Q.** And the “glycan array binding signal (z-score)” value [38]?
**A.** The value was -0.176.

**Q.** What about the “glycan array binding signal (z-score)” value [39] of the same binder?
**A.** The value was -0.192.

**Q.** And the “glycan array binding signal (z-score)” value [40]?
**A.** Its value is -0.177.

**Q.** What about the “glycan array binding signal (z-score)” value [41] of the same binder?
**A.** Its value is -0.21.

**Q.** And the “glycan array binding signal (z-score)” value [42]?
**A.** The value was -0.206.
